Experimental data from PubChem BioAssay AID1159580 (chemical genetic matrix, 2015).
“And” between values parts separate entries of the source, which are not always exact repeats. Equal entries are not always repeated. The campaign covered roughly 5,500 compounds. About 2,000 (36%) were called active. Roughly 18% stayed inconclusive and do not appear here. Rule as the data show it: active = normalized growth mostly below about 0.91 (no sharp cut-off); inconclusive = no clear call, values can overlap the other calls; inactive = mostly above about 0.92. The list shows a part of the results.

Assay: chemical genetic growth profiling, strain panel (AID 1159580);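 also: tested at 20 µM; growth read once vehicle control cultures reached saturation at 30 °C; 1 = growth at the plate median or of vehicle wells; lower values mean less growth of the strain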
Conditions: S. cerevisiae deletion strains, growth OD

Measured: normalized growth

COc1cc(OC)c2c(c1Cl)OC1(C2=O)C(O)=CC(=O)CC1C (stereo unspecified)
inactive: locus YAL021C, strain ccr4, active compounds read low 1.02 | locus YAL026C, strain drs2, active compounds read low 1.01 | locus YAL030W, strain snc1, active compounds read low 1.01 | locus YBL061C, strain skt5, active compounds read low 1.01 | locus YBR009C, strain hhf1, active compounds read low 1.01 | locus YBR021W, strain FUR4, active compounds read low 1.04 | locus YBR023C, strain chs3, active compounds read low 1.01 | locus YBR171W, strain sec66, active compounds read low 1.03 | locus YBR229C, strain ROT2, active compounds read low 1.02 | locus YBR231C, strain swc5, active compounds read low 1.01 | locus YBR279W, strain paf1, active compounds read low 1.01 | locus YCL011C, strain gbp2, active compounds read low 1.02 | locus YCL016C, strain dcc1, active compounds read low 1.01 | locus YCL029C, strain bik1, active compounds read low 1.01 | locus YCL061C, strain MRC1, active compounds read low 1.01 | locus YCL069W, strain vba3, active compounds read low 1.01 | locus YCR088W, strain abp1, active compounds read low 1.01 | locus YDL005C, strain med2, active compounds read low 1.01 | locus YDL035C, strain GPR1, active compounds read low 1.04 | locus YDL040C, strain nat1, active compounds read low 1.01 | locus YDL074C, strain BRE1, active compounds read low 1.07 | locus YDL101C, strain DUN1, active compounds read low 1.03 | locus YDL134C, strain PPH21, active compounds read low 1.01 | locus YDL185W, strain tfp1, active compounds read low 0.981 | locus YDL192W, strain arf1, active compounds read low 1.02 | locus YDR001C, strain nth1, active compounds read low 1.01 | locus YDR069C, strain doa4, active compounds read low 1.01 | locus YDR101C, strain arx1, active compounds read low 1.02 | locus YDR137W, strain rgp1, active compounds read low 1.02 | locus YDR159W, strain sac3, active compounds read low 1.02 | locus YDR162C, strain NBP2, active compounds read low 1.05 | locus YDR195W, strain ref2 1.03 | locus YDR297W, strain sur2, active compounds read low 1.01 | locus YDR318W, strain mcm21, active compounds read low 1 | locus YDR334W, strain swr1, active compounds read low 1.01 | locus YDR335W, strain msn5, active compounds read low 1.02 | locus YDR388W, active compounds read low 1.01 | locus YDR392W, strain spt3, active compounds read low 1.01 | locus YDR502C, strain sam2, active compounds read low 0.986 | locus YEL003W, strain gim4, active compounds read low 1.01 | locus YEL037C, strain rad23, active compounds read low 1 | locus YEL061C, strain CIN8 (second series), active compounds read low 1.01 | locus YER015W, strain faa2, active compounds read low 1.01 | locus YER016W, strain bim1, active compounds read low 1.02 | locus YER110C, active compounds read low 0.977 | locus YER111C, strain swi4, active compounds read low 1.01 | locus YER155C, strain BEM2 (second series), active compounds read low 1.03 | locus YER155C, strain BEM2, active compounds read low 1.02 | locus YER167W, strain BCK2, active compounds read low 1.02 | locus YFR010W, strain ubp6, active compounds read low 1.01 | locus YGL078C, strain dbp3, active compounds read low 0.978 | locus YGL086W, strain mad1, active compounds read low 1.01 | locus YGL167C, strain pmr1, active compounds read low 1.02 | locus YGL173C, strain kem1, active compounds read low 1.01 | locus YGL227W, strain vid30, active compounds read low 1.01 | locus YGL240W, strain doc1, active compounds read low 1 | locus YGL248W, strain PDE1, active compounds read low 1.02 | locus YGL253W, strain hxk2, active compounds read low 1.01 | locus YGR135W, strain pre9, active compounds read low 0.983 | locus YGR252W, strain gcn5, active compounds read low 0.915 | locus YHR013C, strain ard1, active compounds read low 1.03 | locus YHR027C, strain rpn1, active compounds read low 1.01 | locus YHR030C, strain SLT2, active compounds read low 1.02 and 0.99 | locus YHR079C, strain IRE1 (second series), active compounds read low 0.979 | locus YHR079C, strain IRE1, active compounds read low 0.997 | locus YHR094C, strain hxt1, active compounds read low 0.983 | locus YHR129C, strain ARP1, active compounds read low 1.02 | locus YHR142W, strain chs7, active compounds read low 1.02 | locus YHR200W, strain rpn10, active compounds read low 0.999 | locus YIL066C, strain RNR3, active compounds read low 1.07 | locus YIL073C, strain SPO22, active compounds read low 1 | locus YIL125W, strain kgd1, active compounds read low 0.99 | locus YIR030C, strain dcg1, active compounds read low 1.01 | locus YJL092W, strain hpr5, active compounds read low 1.01 | locus YJL095W, strain BCK1 (second series), active compounds read low 1 | locus YJL095W, strain BCK1, active compounds read low 1.04 and 0.978 | locus YJL115W, strain asf1, active compounds read low 1 | locus YJL129C, strain trk1, active compounds read low 1.02 | locus YJL134W, strain LCB3, active compounds read low 1.02 | locus YJL154C, strain vps35, active compounds read low 1.02 | locus YJL164C, strain tpk1, active compounds read low 1.01 | locus YJL166W, strain qcr8, active compounds read low 1.01 | locus YJL168C, strain set2, active compounds read low 0.977 | locus YJL187C, strain SWE1 (second series), active compounds read low 1.03 | locus YJL187C, strain SWE1, active compounds read low 1.01 | locus YJR066W, strain TOR1, active compounds read low 0.9
